Molecules are shown by their SMILES. About 83,000 compounds went through this panel and 20% of them were active in at least one assay; those are over-represented in the sample as a whole.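 Percent growth is the endpoint: 0 to 100 indicates growth inhibition (40 means 60% inhibition), 0 means no net growth, and negative values indicate cell death.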 Unmarked numbers belong to inactive results. Active and inactive are the calls of the source. How the source made its calls: active means growth percent below 10; inactive means the rest.

Test systems include NCI-H23 lung; NCI-H226 lung; HOP-62 NSCLC; NCI-H460 lung; NCI-H522 lung; A549/ATCC NSCLC; 786-0 renal; COLO 205 colon; NCI-H322M lung; HOP-92 NSCLC.
Common to all, as to test: NCI-60 one-dose screen, 48 h (100 = growth as untreated, 0 = no growth, -100 = all killed)
What all share (conditions): 10 µM unless noted

Turning to `CCOC(=O)c1ccc(Nc2nc(NN)nc(-c3ccc(F)cc3)c2C#N)cc1`, the growth in the experiment with NCI-H23 lung was 110%; with NCI-H226 lung, 116%; with HOP-62 NSCLC, 103%; with NCI-H460 lung, 112%; in the experiment on NCI-H522 lung it was 98.5%; with A549/ATCC NSCLC, 105%. Moreover, the growth in the experiment on 786-0 renal is 103%; in the experiment on COLO 205 colon it was 119%.

Take `COc1cc2c(c(OC)c1OC)C(=O)CC(c1cccc(NC(=O)c3cc(NC(=O)[C@H](CO)NC(=O)OC(C)(C)C)ccc3Cl)c1)O2` (stereo partly drawn): the growth was 37.3% in the experiment on NCI-H23 lung; 42.5% in the experiment on NCI-H322M lung; 50.3% in the experiment on HOP-62 NSCLC; 34.3% in the experiment on NCI-H460 lung; 39.7% in the experiment with HOP-92 NSCLC; 27.6% with NCI-H522 lung. In addition, the growth in the experiment with A549/ATCC NSCLC is 58.2%; in the experiment with 786-0 renal, 42.8%; in the experiment with COLO 205 colon it was 43%.

With `O=C(CCN1C(=O)/C(=C/c2ccc(F)cc2)SC1=S)N1CCOCC1`, the growth in the experiment on NCI-H23 lung was 67.9%; in the experiment on NCI-H322M lung, 80.2%; with HOP-62 NSCLC, 109%; with NCI-H460 lung, 68.6%; in the experiment with NCI-H522 lung, -79% (active); in the experiment on A549/ATCC NSCLC, 81.5%. Also, in the experiment with 786-0 renal, the growth is 67.1%.

In the case of `Cc1c(C(=O)NNC(=O)c2ccc(Cl)cc2)nnn1-c1ccc(Br)cc1`, the growth in the experiment with NCI-H23 lung is 102%; in the experiment on NCI-H322M lung, 91%; in the experiment with HOP-62 NSCLC, 98.4%; in the experiment with NCI-H460 lung, 107%; with HOP-92 NSCLC it was 91.6%; with NCI-H522 lung, 97.6%. Moreover, the growth is 100% in the experiment on A549/ATCC NSCLC, 98.8% in the experiment with 786-0 renal and 104% in the experiment on COLO 205 colon.

As for `Cc1ccccc1[C@H]1C(C(=O)c2ccc(Cl)cc2)C2(N[C@@H]1c1ccccc1)C(=O)Nc1ccccc12` (stereo partly drawn), the growth was -52% (active) in the experiment with NCI-H23 lung; 16.6% with NCI-H322M lung; -48.2% (active) in the experiment on HOP-62 NSCLC; -45.5% (active) with NCI-H460 lung; -50.4% (active) with HOP-92 NSCLC; -48.1% (active) with NCI-H522 lung. The values for the growth in the experiment with A549/ATCC NSCLC, in the experiment with 786-0 renal and in the experiment with COLO 205 colon were -21.7% (active), -41.5% (active) and -74.5% (active), respectively.

As to `COc1ccc2oc3c4[nH]c5ccccc5c4c4c(c3c2c1)C(=O)N(C(=O)OC(C)(C)C)C4=O`, the growth in the experiment on NCI-H23 lung was -19.9% (active); in the experiment on NCI-H322M lung, 3.12% (active); in the experiment on HOP-62 NSCLC, -18% (active); in the experiment on NCI-H460 lung, 4.57% (active); in the experiment on HOP-92 NSCLC, -14.6% (active); in the experiment on NCI-H522 lung, -30.7% (active). Besides, the growth in the experiment on A549/ATCC NSCLC is 0.48% (active); in the experiment on 786-0 renal, 11.6%; in the experiment with COLO 205 colon, -40.9% (active).

For the compound `N/C(=N\c1nc2ccccc2s1)NC(=O)Nc1ccc(Cl)cc1Cl`, the growth is -83.4% (active) in the experiment with NCI-H23 lung; -40.2% (active) with NCI-H226 lung; -77% (active) with HOP-62 NSCLC; -95.9% (active) with NCI-H460 lung; -78.6% (active) in the experiment on NCI-H522 lung; -85.4% (active) in the experiment with A549/ATCC NSCLC. The results for the growth with 786-0 renal and in the experiment with COLO 205 colon were -78.6% (active) and -87.7% (active), respectively.

For the compound `Cn1cc(-c2nnc(N)nc2-c2c[nH]c3ccc(F)cc23)c2cccnc21`, the growth in the experiment with NCI-H23 lung is 53.7%; with NCI-H322M lung, 71%; in the experiment with HOP-62 NSCLC, 49.2%; in the experiment with NCI-H460 lung, 18%; in the experiment with HOP-92 NSCLC, 92.8%; in the experiment with NCI-H522 lung it was 20.4%. For the same compound, the growth in the experiment with A549/ATCC NSCLC is 47.6%; in the experiment with 786-0 renal, 47.2%; with COLO 205 colon, 26.9%.
